Most compounds without a hit are left out; they make up all but 2.6% or so of the library.
Giardia kill: Giardia lamblia killing. Giardia lamblia trophozoite viability. activity change, % at 7.66 µM, hits read low. 340,000 tested, 0.15% active; in the data active means activity change below about -80%; inconclusive means between about -30% and that limit;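 further: parasites exposed to compound for two days anaerobically before the ATP read; on the % scale 0 is the no-effect control and ±100 the full control effect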
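Viability, read as ATP luminescence: trophozoites at 100 cells/well, compound added, 48 hrs anaerobic at 37 deg C, then 15-30 min room-temperature development before reading.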
TGFb inhibitor: TGF-b pathway inhibition | HepG2 CAGA-GFP TGF-b/SMAD3 reporter, GFP fluorescence, 18 h; TGF-beta stimulated, 500 pg/mL final | Potency, µM (top dose mostly 46.1 µM), inactives show top-dose activity, negative = inhibition, most hits filed as inhibitors | 410,000 tested, 1.2% active | AID 588855; further: potency means the concentration at half of the fitted maximal effect; on the % scale 0 is the no-effect control and ±100 the full control effect; nearly all actives have a fitted effect of over 65% in size
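Read-out: total well GFP (ex488/em500-530) summed from mean per-cell fluorescence. Cells: HEPG2 CAGA-GFP, 1% FBS DMEM, 18 h at 37 degrees C with 500 pg/mL final TGF-beta. Unstimulated wells served as the full-inhibition control; stimulated DMSO wells = 0%.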
uPA generation: cell surface uPA generation inhibition. Potency, µM (top dose mostly 38.3 µM), without a hit: top-dose activity change, negative = inhibition, most hits filed as inhibitors. 330,000 tested, 0.31% active. AID 540303. cell surface uPA generation assay, qHTS; active means well fitted inhibition curve with a large enough effect; inconclusive means small, poorly fitted or top-dose-only effect; inactive means no such curve, though single readings can be large or run the other way; tested in mouse RAW 264.7 cells; further: potency means the concentration at half of the fitted maximal effect; on the % scale 0 is the no-effect control and ±100 the full control effect; nearly all actives have a fitted effect of over 55% in size
ATXN2 expr inh: inhibitors of ATXN2 expression. HEK-293 ATXN2-luciferase reporter, luminescence, 24 h. Potency, µM (titrated, usually from 57 µM), for inactives: at the top dose activity change, negative = inhibition, most hits filed as inhibitors. 360,000 tested, 0.72% active. AID 1745845; further: potency means the concentration at half of the fitted maximal effect; on the % scale 0 is the no-effect control and ±100 the full control effect; nearly all actives have a fitted effect of over 55% in size
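ATXN2-luciferase reporter cells (luciferase flanked by upstream and downstream ATXN2 gene portions) were treated 24 h at 37 °C with compounds at up to 57 uM. SteadyGlo luminescence gave expression; GF-AFC fluorescence gave viability.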
ATXN viability: cell viability loss in ATXN counter-screen; S2 cells (HEK-293 line with an ATXN2-luciferase reporter) viability, CellTiter-Fluor protease fluorescence, 24 h; 400,000 tested, 0.49% active; Potency, µM (doses to about 56.7 µM), most hits filed as cytotoxic; further: potency means the concentration at half of the fitted maximal effect; nearly all actives have a fitted effect of over 40% in size
HepG2 tox: HepG2 cytotoxicity, counter-screen for TGF-b inhibitors; Potency, µM (top dose mostly 46.1 µM), without a hit: top-dose activity change, negative = cytotoxicity, actives largely listed as cytotoxic; AID 588856; 410,000 tested, 0.76% active; HepG2 CAGA-GFP viability, ATP luminescence, 18 h; further: potency means the concentration at half of the fitted maximal effect
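CellTiter-Glo luminescence gave cytotoxicity after 18 hours at 37 degrees C. The cells were HepG2 CAGA-GFP in 1% FBS DMEM, stimulated with 500 pg/mL TGF-beta after compound addition. %Activity was normalised to no-cell wells (complete cell-killing) and DMSO (no toxicity), and curves were fitted and classified.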
* hit, by the source's call; ! = not confirmed by another sample. Unless noted, the call rests on the fitted dose curve; in most records, active means well fitted curve in the direction sought with a large enough effect; inconclusive means small, poorly fitted or top-dose-only effect, or another doubt; inactive means no such curve, though single readings can be large; an effect the other way counts as inactive or inconclusive.

For Cc1cc(O)c(-c2cc(O)c(C)cc2O)cc1O the results were Giardia kill 6, TGFb inhibitor inconclusive, uPA generation 15%, ATXN viability inconclusive and HepG2 tox 22µM*.
`CC(C)CCC(CCNCc1ccccn1)c1ccc(Cl)cc1` (stereo not given) gave Giardia kill -24, TGFb inhibitor 0%, uPA generation -9%, ATXN2 expr inh -37%, ATXN viability inactive and HepG2 tox 20µM*.
`Cc1cc(C)cc(C(=O)Nc2ccc(-c3nc4ncccc4o3)cc2)c1` gave TGFb inhibitor 0%, ATXN2 expr inh inconclusive, ATXN viability inconclusive and HepG2 tox -42%.
`Cc1ccc(-n2nnc(-c3nsc(NC(=O)c4cccc(Cl)c4)n3)c2C)cc1C` gave TGFb inhibitor 3% and HepG2 tox -13%.
Screening CC(C)(C)c1ccc(C(=O)NNC(=O)c2ccc(Cl)cc2)cc1 returned Giardia kill 5, TGFb inhibitor 5%, uPA generation -5%, ATXN2 expr inh 3%, ATXN viability inactive and HepG2 tox -3%.
COc1ccc(-c2nn(-c3ccccc3)cc2/C=N/Nc2ccc3ccccc3n2)cc1OC was read as Giardia kill 5, TGFb inhibitor inconclusive, uPA generation -10%, ATXN2 expr inh -21% and HepG2 tox 4.5µM*.
`CCCCCCN1C[C@@H](n2cc(COC(=O)c3ccccc3)nn2)[C@H](O)C[C@@H]1c1ccc(Cl)cc1` gave TGFb inhibitor 17%, ATXN2 expr inh inconclusive, ATXN viability 32µM* and HepG2 tox 1%.
For Cc1ccc(CNC(=O)c2ccccc2NS(=O)(=O)c2ccc(Cl)nc2)cc1 the results were Giardia kill -2, TGFb inhibitor 16µM*, uPA generation -13%, ATXN2 expr inh -10%, ATXN viability inconclusive and HepG2 tox -34%.
Screening C(=C\c1ccnc2ccccc12)/c1ccc(N2CCOCC2)cc1 returned TGFb inhibitor -22% and HepG2 tox -6%.
`COc1ccc(NC(=O)CSc2ccc3c(c2)OCCO3)cc1` gave Giardia kill 4, TGFb inhibitor 0%, uPA generation -4%, ATXN2 expr inh 2%, ATXN viability inactive and HepG2 tox -12%.
N#CCC(=O)N1CCN(Cc2ccc3c(c2)OCO3)CC1 was read as Giardia kill 21, TGFb inhibitor -15%, uPA generation 0%, ATXN viability inactive and HepG2 tox 1.6µM*.
COc1cc2cc(C#N)c(SCC(=O)OC(C)C)nc2cc1OC was read as Giardia kill -10, TGFb inhibitor 29% and HepG2 tox 23%.
For COc1ccc(CNC(=O)C[C@H]2C[C@H](C(=O)N3CCCCC3)[C@@]3(C)c4[nH]c5cc(-c6ccco6)ccc5c4CCN3C2=O)cc1OC the results were Giardia kill 3, TGFb inhibitor inconclusive, uPA generation 9%, ATXN2 expr inh inconclusive, ATXN viability inconclusive and HepG2 tox -4%.
`O=c1ccn([C@@H]2O[C@H](CO)[C@H](O)[C@H]2O)c(=O)[nH]1` gave ATXN2 expr inh 1%.
`C#CCN(C[C@@H]1[C@@H](OC(=O)NCc2ccccc2F)[C@@H](OC(=O)NCc2ccccc2F)Cn2c(=O)ccc(=O)n21)S(=O)(=O)c1ccc(C)cc1` gave TGFb inhibitor 11µM*, ATXN2 expr inh 4µM*, ATXN viability 4µM* and HepG2 tox 13µM*.
COCCCNC(=O)CSc1c2c(nc3ccc(Cl)cc13)CCCC2 was read as Giardia kill 17, TGFb inhibitor 13µM*!, uPA generation 4%, ATXN viability inactive and HepG2 tox -14%.
`O=C(Nc1nc(-c2ccccn2)cs1)Nc1ccc(F)cc1F` gave Giardia kill 3, TGFb inhibitor inconclusive, uPA generation -6%, ATXN2 expr inh 14µM*, ATXN viability inconclusive and HepG2 tox -4%.
Screening Cc1ccc(-c2nc(CS(=O)(=O)CC(=O)NC(C)CCc3ccccc3)c(C)o2)cc1 (stereo not given) returned TGFb inhibitor 11µM* and HepG2 tox -61%.
For COc1nc(Nc2ccc(O)cc2)nc(OC(C(F)(F)F)C(F)(F)F)n1 the results were Giardia kill -1, TGFb inhibitor inconclusive, uPA generation -7%, ATXN2 expr inh 0%, ATXN viability inactive and HepG2 tox -64%.
`Cc1ccc(/C=C2\SC(=S)N(CCCC(=O)Nc3ccccn3)C2=O)cc1` gave Giardia kill 0, TGFb inhibitor 4%, uPA generation 3%, ATXN2 expr inh 3.2µM*, ATXN viability inactive and HepG2 tox -12%.
Screening OCC1OC(n2cnc3c(=S)nc[nH]c32)C(O)C1O (stereo not given) returned Giardia kill -21, TGFb inhibitor 10µM*! and HepG2 tox -40%.
`CC(=O)c1ccc(N=Nc2ccc(C)cc2)cc1` gave Giardia kill -2, TGFb inhibitor -4%, uPA generation -7%, ATXN2 expr inh -38%, ATXN viability inactive and HepG2 tox -12%.
For CCN(CC)C(=O)CSC1=N/C(=C/c2ccco2)C(=O)N1c1ccc(OC)c(Cl)c1 the results were Giardia kill -18, TGFb inhibitor inconclusive, uPA generation -5%, ATXN2 expr inh inconclusive, ATXN viability 5µM* and HepG2 tox -17%.
For CSc1ncc(CN2CCc3c([nH]c4ccccc34)C2c2cccc(O)c2)cn1 (stereo not given) the results were Giardia kill 73, TGFb inhibitor 11µM*, uPA generation -8%, ATXN2 expr inh -38%, ATXN viability inactive and HepG2 tox -80%.
`O=C1CCCC(O)=C1Sc1cc(Cl)c(Cl)cc1Cl` gave Giardia kill -1, TGFb inhibitor inconclusive, uPA generation 2%, ATXN2 expr inh -20% and HepG2 tox -3%.
Screening CCOc1ccc(NC(=O)CN(C)C(=O)CSCc2ccc(C)cc2)cc1OCC returned Giardia kill -6, TGFb inhibitor 18%, uPA generation 3%, ATXN2 expr inh -19%, ATXN viability inactive and HepG2 tox 5µM*.
For CC(C)(C)c1ccc(C(=O)NCC(c2cccs2)S(=O)(=O)c2cccs2)cc1 (stereo not given) the results were TGFb inhibitor -7%, ATXN2 expr inh -38%, ATXN viability inconclusive and HepG2 tox -16%.
For O=C(O)c1cccc(-c2noc(-c3ccccc3F)n2)c1 the results were ATXN2 expr inh inconclusive and ATXN viability inactive.
For CC(=O)Nc1ccccc1-c1nc(CNC(=O)c2cc(C)ccc2C)c(C)o1 the results were ATXN viability inactive.

Compound activity deposited in PubChem BioAssay by National Center for Advancing Translational Sciences (NCATS).
